Assay outcomes: PubChem BioAssay, National Center for Advancing Translational Sciences (NCATS)
Compounds with a hit are over-represented: about 19% of the library has one in this group of screens.
DT40 TDP1 CPT – growth inhibition of DT40 Tdp1-/-;hTDP1 cells with camptothecin (screen for TDP1 inhibitors); chicken DT40 Tdp1-/-;hTDP1 cells + 20 nM CPT, ATP luminescence, 48 h; Potency, µM (doses to about 46.2 µM), hits mostly inhibitors; actives 12% (n = 420,000); AID 686979; further: nearly all actives have a fitted effect of over 55% in size
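Chicken DT40 Tdp1-/- cells stably complemented with human TDP1 were seeded at 400 cells/well in medium containing 20 nM camptothecin, exposed to pin-transferred compounds, and grown at 37 °C for at least 48 hr. Viability was read as ATP luminescence.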
KB-V1 cytotox – kills drug-selected multidrug resistant KB-V1 cells | KB-V1 MDR cells viability, CellTiter-Glo, 72 h | Potency, µM (series often up to 46.1 µM), usual class: cytotoxic | actives 3.4% (n = 400,000); further: nearly all actives have a fitted effect of over 60% in size
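Cells of the MDR subline KB-V1 are plated, dosed with compound at multiple concentrations, and incubated 72 h at 37 degrees C; CellTiter-Glo is then added and luminescence read after 10 min.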
HT1080 IDH1KD tx – kills HT-1080 cells with IDH1 knockdown. HT-1080 IDH1 knockdown viability, ATP luminescence, 48 h. Potency, µM (highest dose often 46.1 µM), usual class: cytotoxic. actives 2% (n = 360,000). AID 686971
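Luminescent ATP read-out (CellTiter-Glo, 10 min at room temperature) after 48 h compound exposure at 37 °C gave viability of IDH1-knockdown HT-1080 cells. Activity was normalised to DMSO and cell-free wells, then fitted as concentration-response curves.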
HT1080NT lethal – kills 2HG-producing HT-1080-NT fibrosarcoma cells | HT-1080-NT fibrosarcoma viability, CellTiter-Glo ATP luminescence, 48 h | Potency, µM (top dose mostly 46.1 µM), usual class: cytotoxic | actives 1.6% (n = 360,000) | AID 686970;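 further: NT is the 2HG producing partner of a matched IDH1 knockdown line; nearly all actives have a fitted effect of over 55% in size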
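Luminescent CellTiter-Glo readout after 48 hours of compound exposure at 37 degrees C defined viability of HT-1080-NT cells. Activity was normalized to DMSO wells and cell-free media wells; concentration-response curves were fitted and assigned curve classes.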
KB-3-1 cytotox – kills parental KB-3-1 adenocarcinoma cells; actives 1.4% (n = 400,000); Potency, µM (titrated, usually from 46.1 µM), actives largely listed as cytotoxic; KB-3-1 viability, CellTiter-Glo ATP luminescence, 72 h; further: nearly all actives have a fitted effect of over 60% in size
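Luminescent ATP read-out (CellTiter-Glo) measures survival of drug-naive KB-3-1 cells after 72 h compound exposure at 37 °C. Titration series was screened from lowest to highest concentration, with DMSO vehicle plates as background controls.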
TDP1 cell noCPT – qHTS for Inhibitors of human tyrosyl-DNA phosphodiesterase 1 (TDP1): qHTS in cells in absence of CPT. actives 15% (n = 420,000). Potency, µM (titrated, usually from 46.2 µM), usual class: inhibitors. DT40 Tdp1-/- hTDP1 cells, no CPT, ATP luminescence, 48 h. AID 686978, 2013; further: nearly all actives have a fitted effect of over 55% in size
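Chicken DT40 Tdp1-/- cells complemented with human TDP1, screened without camptothecin (DMSO vehicle only), 400 cells/well. Compounds pin-transferred, cells incubated at 37 °C for at least 48 hr. Growth read as ATP-dependent luminescence (CellTiter-Glo, 30 min at RT).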
A number is an active result; i = inactive; ? = inconclusive; nt = no result shown; ! = not active in a repeat; [ ] = remark or other dose. The call rests on the fitted dose curve; in most records, active means well fitted curve in the direction sought with a large enough effect; inconclusive means small, poorly fitted or top-dose-only effect, or another doubt; inactive means no such curve, though single readings can be large; an effect the other way counts as inactive or inconclusive.

SMILES | DT40 TDP1 CPT | KB-V1 cytotox | HT1080 IDH1KD tx | HT1080NT lethal | KB-3-1 cytotox | TDP1 cell noCPT
Cc1csc(SCc2nc3sc4c(c3c(=O)[nH]2)CCC4)n1 | i | 5.17µM | i | i | i | ?
C/C(=N\OCC(=O)N/N=C/c1ccccc1)c1cccs1 | i | i | i | i | i | i
Cc1cccn2c(=O)c(C(=O)N3CCN(c4ccc(Cl)cc4)CC3)cnc12 | ? | i | nt | nt | i | ?
Cc1sc2ncnc(N3CCC(C(=O)NCC(=O)Nc4ccc(F)c(F)c4)CC3)c2c1C | ? | nt | i | i | nt | ?
COc1cc(OC)cc(C(=O)NC(=S)NNC(=O)c2cnccn2)c1 | 5.8µM | ? | ? | i | ? | 5.17µM
c1ccc(-c2cc3ccccc3[nH]2)cc1 | i | i | i | i | i | i
Cc1ccc(-c2cc(=O)c3cc(C)ccc3[nH]2)cc1 | 5.2µM | ? | 21µM | ? | 9.2µM | 3.7µM
O=C(CSc1nnc(-c2ccccn2)n1Cc1ccco1)c1ccc(Cl)cc1 | 16.4µM | 9.2µM | i | i | i | 29.1µM
CCOC(=O)c1sc(Nc2nc(OC)cc(OC)n2)nc1C | ? | i | i | i | i | 21µM
Cc1cc(=O)oc2ccc(OCC(=O)N(Cc3ccc(F)cc3)Cc3ccco3)cc12 | 23µM | ? | ? | i | ? | ?
Cn1c(CNC(=O)CSc2n[nH]c(-c3ccccc3Cl)n2)nc2ccccc21 | i | i | nt | nt | i | i
CCN(CC)C(=S)NC(=O)Cc1ccccc1 | i | i | i | i | i | i
COc1cccc(C(=O)CC(=O)C(=O)Nc2cc(OC)ccc2OC)c1 | 18.4µM | i | i | i | i | 23.1µM
C/C(=N/NC(=O)CNc1ccc(C)cc1)c1ccc(Br)s1 | 18µM | i | i | i | i | 18µM
S=C(NCCc1ccccc1)N1CCCC1 | i | i | i | i | i | i
COC(=O)CN1C(=O)CSc2ccc(S(=O)(=O)N3CCOCC3)cc21 | i | nt | nt | nt | nt | i
CC(=O)NC1=NN(C(C)=O)C(C)(c2ccccc2)S1 (configuration not stated) | 5.8µM | 7.3µM | 7.1µM | 2µM | 8.2µM | 5.8µM
Cc1ccc(Cl)cc1N(C)C(=O)c1noc2c1CCCCC2 | ? | nt | nt | nt | nt | i
NC(=S)NN=C1CCCCCCCCC1 | ? | ? | i | i | i | ?
Cc1cc(Oc2ccc(Cl)cc2)nc(-c2ccccn2)n1 | 5.17µM | i | ? | i | i | 5.17µM
C/C(CCc1ccco1)=N/NC(=O)CCC(=O)Nc1ccc(Br)cc1 | i | i | ? | ? | i | i
COc1ccc(C(=O)NCc2nnc(SCC(=O)NO)n2Cc2ccccc2)cc1 | 18µM | i | i | i | i | ?
O=C(CSc1nnc(CCc2ccccc2)n1-c1ccc(Cl)cc1)NCc1ccccc1 | 16µM | ? | i | i | i | 16µM
CCOC(=O)CC(=O)NC1(Cc2ccc(O)cc2)CCCCC1 | i | i | i | i | i | i
O=C(NCc1nnc2n1CCN(C(=O)c1cccc(Cl)c1)CC2)C1CC1 | i[9.04 µM] | nt | nt | nt | nt | i
SMILES | DT40 TDP1 CPT | KB-V1 cytotox | HT1080 IDH1KD tx | HT1080NT lethal | KB-3-1 cytotox | TDP1 cell noCPT
COc1ccccc1N1CCN(S(=O)(=O)CCNC(=O)c2cccs2)CC1 | i | i | i | i | i | ?
Cn1c(-c2ccc(F)cc2)cnc1NCc1ccc(C#N)cc1 | ? | 21µM | i | i | i | 16µM
CC(=O)N1CCN(Cc2nc3cc([N+](=O)[O-])ccc3n2C)CC1 | 6.5µM | i | i | i | i | ?
O=S1(=O)CCN(c2ccccc2CC(c2c[nH]c3ccccc23)c2c[nH]c3ccccc23)CC1 | 8.2µM | ? | ? | ? | ? | 13µM
CCOc1ccc(N(CC(=O)Nc2cccc(N(C)S(C)(=O)=O)c2)S(=O)(=O)c2ccccc2)cc1 | 21µM | ? | i | i | i | ?
COc1ccc(CNC(=S)Nc2ccc(Br)cc2)cc1 | ? | i | i | i | i | 18µM
COc1ccc(N2CCN(C(=O)C3CCN(S(=O)(=O)c4cccs4)CC3)CC2)cc1 | ? | ? | i | i | i | 23µM
Cc1cc(Cl)ccc1OCCCC(=O)N1CCN(C(=O)c2ccco2)CC1 | ? | ? | i | i | i | 21µM
Cc1cc(NC(=O)c2ccc3sc([C@@H]4O[C@H](CO)[C@H](O)[C@H](O)[C@H]4O)nc3c2)n(C)n1 | i | i | ? | i | i | i
CCOc1ccc(Nc2cc(C(=O)NCc3ccccc3Cl)c3ccccc3n2)cc1 | 10.3µM | i | nt | nt | i | ?
Cc1ccc(Cn2ccc(=O)c(OCc3c(Cl)cccc3Cl)c2C)cc1 | 18.4µM | ? | ? | ? | i | 14.6µM
COc1ccc(S(N)(=O)=O)cc1C(=O)OCCCC(=O)c1ccccc1 | ? | i | i | i | i | ?
CC(=O)Nc1ccc(NC(=O)c2nc(S(=O)(=O)Cc3cccc(C)c3)ncc2Cl)cc1 | 0.058µM | ? | 5.8µM | 9.2µM | 5.2µM | 0.046µM
N#CC1=C(N)Oc2cc(N)ccc2C1c1cccc(F)c1 (configuration not stated) | ? | ? | 2.3µM | 2.9µM | 5.2µM | ?
COCCCNC(=S)NC(=O)c1ccc(C)cc1 | i | 18µM | i | i | i | 18µM
O=c1[nH]c2cc([N+](=O)[O-])ccc2c2cc(Br)ccc12 | i | i | i | i | i | ?
COc1ccc2c(c1)sc1nc(-c3ccccc3)cn12 | 0.52µM | ? | 4.6µM | 2.6µM | 2.3µM | 0.92µM
COc1ccc(OC(F)(F)F)cc1CC1(C)C(=O)Nc2ccc(S(=O)(=O)NC3CCCCC3)cc21 (configuration not stated) | 21µM | i | ? | ? | ? | ?
Cc1cccc(NCc2nc3ccccc3n2C)c1 | i | ? | i | i | i | i
O=c1c(Cl)c(Cl)cnn1Cc1ccc(F)cc1 | i | i | ? | ? | ? | 13µM
